An excerpt weighted towards active compounds, which were near 2.5% of everything screened.
ANO1 block: blocks the mouse calcium-activated chloride channel TMEM16A | normalized B-score (activity score, 25-100; higher = stronger inhibition) at 10 µM | Q8BHY3 | HEK293 TMEM16A/YFP iodide influx fluorescence, ionomycin | 310,000 tested, 1.2% active;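 active = ratio plate-corrected score three or more library SD toward inhibition, starting fluorescence score within five deviations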;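 also: score derived from kinetic fluorescence span divided by baseline fluorescence per well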
Target sequence (Q8BHY3 whole entry, looked up): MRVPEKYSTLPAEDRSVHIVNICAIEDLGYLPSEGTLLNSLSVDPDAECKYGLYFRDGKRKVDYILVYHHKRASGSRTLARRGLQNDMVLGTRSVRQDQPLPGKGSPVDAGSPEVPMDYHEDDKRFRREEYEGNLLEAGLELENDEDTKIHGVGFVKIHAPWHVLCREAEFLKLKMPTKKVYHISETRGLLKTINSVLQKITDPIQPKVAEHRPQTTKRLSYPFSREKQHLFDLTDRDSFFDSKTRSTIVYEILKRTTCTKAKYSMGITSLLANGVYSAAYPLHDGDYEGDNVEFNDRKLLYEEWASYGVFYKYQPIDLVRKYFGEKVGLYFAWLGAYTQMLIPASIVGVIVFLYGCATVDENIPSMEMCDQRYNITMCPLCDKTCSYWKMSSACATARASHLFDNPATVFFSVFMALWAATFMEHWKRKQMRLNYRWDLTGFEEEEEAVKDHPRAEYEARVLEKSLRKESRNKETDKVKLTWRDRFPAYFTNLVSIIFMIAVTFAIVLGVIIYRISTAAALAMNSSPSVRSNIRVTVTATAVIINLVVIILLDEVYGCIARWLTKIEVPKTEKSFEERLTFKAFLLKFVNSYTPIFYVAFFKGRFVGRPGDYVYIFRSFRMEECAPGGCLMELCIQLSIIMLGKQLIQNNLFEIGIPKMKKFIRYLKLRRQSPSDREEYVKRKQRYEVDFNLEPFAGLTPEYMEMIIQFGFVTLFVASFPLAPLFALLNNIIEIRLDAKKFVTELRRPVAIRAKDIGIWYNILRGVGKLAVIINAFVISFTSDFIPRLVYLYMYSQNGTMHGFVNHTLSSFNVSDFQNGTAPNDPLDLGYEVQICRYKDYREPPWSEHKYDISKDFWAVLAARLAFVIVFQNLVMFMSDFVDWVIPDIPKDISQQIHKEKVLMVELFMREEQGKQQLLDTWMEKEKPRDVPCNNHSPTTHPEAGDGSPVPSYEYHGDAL
KLF5 inh: suppresses KLF5 promoter-driven expression | DLD-1 KLF5 promoter-luciferase reporter, luminescence | inhibition, % at 5 µM | 290,000 tested, 0.23% active | AID 1700;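 active = inhibition above a per-plate limit of that plate's mean compound inhibition plus 3 SD, cut at about 60% in these data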;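 also: 0% = DMSO wells and 100% = LY294002 at 200 µM; higher means less KLF5 promoter-driven luciferase light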
Jurkat NFkB inh: lowers PMA/ionomycin-induced NF-kB signal in Jurkat cells; PMA/ionomycin-induced NF-kB luciferase reporter, luminescence; inhibition, % at 4 µM; 330,000 tested, 0.53% active; in the data active = inhibition above about 50%
697 NFkB inh: lowers PMA/ionomycin-induced NF-kB signal in 697 B cells | 330,000 tested, 0.33% active | inhibition, % at 4 µM | 697 B-cell NF-kB luciferase reporter, 16 h | AID 435022; in the data active = inhibition above about 35%
aSyn 5UTR inh: MLPCN primary screen, SNCA 5' untranslated region. inhibition, % (tested at 7.5 µM). 300,000 tested, 0.82% active. alpha-synuclein 5'UTR reporter, inhibitor activity; in the data active = inhibition above about 60%;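 also: H4 neuroglioblastoma cells stably carrying SNCA 5'UTR luciferase fusion; 0% = DMSO wells and 100% = positive control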
TMEM16A act: activates or potentiates the mouse TMEM16A chloride channel; Q8BHY3; HEK293 TMEM16A/YFP-H148Q/I152L, iodide quench fluorescence; stronger effect = lower value; B-score at 10 µM; 340,000 tested, 0.3% active; AID 623877;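 active = fluorescence-ratio B-score plate-corrected deviation score at least 3 library SD below zero, with starting fluorescence score within 5 deviations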;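 also: channel opened by trigger with iodide after compound preincubation; score built on the fluorescence ratio of max minus min over baseline; more negative score means more quench and so TMEM16A activation or potentiation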
Numbers without * were called inactive; i = inactive; · = not tested or not shown.

SMILES	ANO1 block	KLF5 inh	Jurkat NFkB inh	697 NFkB inh	aSyn 5UTR inh	TMEM16A act
CSc1nc2ccc(NS(=O)(=O)c3ccccc3F)cc2s1	i	-4	4	10	10	i
COC(=O)c1ccc(CNCC(O)COc2ccc(-c3ccccc3)cc2)cc1 (stereo unspecified)	i	3	-12	-14	-9	i
CC(C)N(Cc1nc(-c2ccccc2)no1)C(=O)c1ccc(Cl)cc1	i	20	-3	-12	20	i
COc1ccc(Nc2cc3n(c(=O)n2)CCc2cc(OC)c(OC)cc2-3)c(C)c1	i	-7	13	11	80*	i
O=C(Nc1ncc(S(=O)(=O)c2ccc([N+](=O)[O-])cc2)s1)c1cccnc1	i	-25	-11	-4	-50	i
COc1ccccc1C(CNc1ccc(S(=O)(=O)N2CCCC2)cc1[N+](=O)[O-])N(C)C (stereo unspecified)	i	-22	-3	7	19	i
C=CCn1c(SCc2ccc(C(=O)Nc3nccs3)cc2)nnc1-c1ccc(C)c(Cl)c1	25*	12	-3	11	-14	i
C#CCOCCOCCOCCNc1nc(N2CCN(C(=O)[C@H](CCCCN)n3cc([C@@H](N)C(C)CC)nn3)CC2)nc(N2CCN(C(=O)[C@H](Cc3cc4ccccc4[nH]3)n3cc([C@@H](N)CC(C)C)nn3)CC2)n1 (stereo partly specified)	i	-4	-67	-49	-7	-18*
O=S(=O)(Nc1ccc2c(c1)OCO2)c1cccc(Br)c1	·	·	3	19	·	i
CCOC(=O)CC[C@H](NC(=O)Cn1cnc2c(SC)nc(N)nc21)C(=O)OCC	·	·	4	-6	·	i
CN1CCN(C2CCCCC2NS(=O)(=O)c2ccc(Cl)cc2)CC1 (stereo unspecified)	i	-4	-5	7	-22	i
COc1cccc(/C=C2\Oc3ccc(O)cc3C2=O)c1O	i	-42	7	-56	83*	i
O=C(NC(=S)N1CCN(c2ccc(F)cc2)CC1)C12CC3CC(CC(C3)C1)C2	i	-33	3	-11	35	-5.4*
CCOc1ccc(C(=O)C(CCC(CN(C)C)C(=O)c2ccc(OCC)cc2)CN(C)C)cc1 (stereo unspecified)	·	19	·	·	-10	i
Cn1c(CNC(=O)CNC(=O)Cc2ccc(Cl)cc2)cc(=O)n(C)c1=O	i	-12	13	-2	-26	i
O=C(N/N=C/c1ccc(Br)s1)c1c[nH]c2ccccc12	i	-42	-109	-86	-152	i
CCc1ccc(CN(C)C(=O)CCc2nc3ccccc3n(-c3ccc(OC)cc3)c2=O)cc1	100*	-9	-1	6	19	i
CC(C)(O)CN(CCCNC(=S)Nc1ccccc1)C(=S)Nc1ccccc1	·	·	·	·	·	i
Cc1cc(C)c2nc(-c3ccccn3)cc(C(=O)Nc3ccc(S(=O)(=O)Nc4cc(C)on4)cc3)c2c1	25*	-22	2	4	-50	i
CN(c1ccc(OCC(=O)OCC(=O)Nc2ccc([N+](=O)[O-])cc2)cc1)S(=O)(=O)c1cccs1	·	·	·	·	·	i
CCc1ccc2oc(=O)cc(CN(C)Cc3ccccc3)c2c1	100*	9	-2	-1	30	i
Oc1[nH]c2ccccc2c1N=Nc1ccccn1	·	·	·	·	·	i
Cc1c(N(C)C(=O)c2ccccc2F)c(=O)n(-c2ccccc2)n1C	i	-8	-31	17	20	-6.5*
COc1ccc(Nc2oc(COc3ccc(Cl)cc3)nc2C#N)cc1	i	2	10	10	91*	i
CC(C)c1ccc2c(c1)C(N1CCNCC1)Cc1ccc(F)cc1S2 (stereo unspecified)	i	·	14	4	75*	i
SMILES	ANO1 block	KLF5 inh	Jurkat NFkB inh	697 NFkB inh	aSyn 5UTR inh	TMEM16A act
FC(F)(F)c1cc(C(F)(F)F)c2ccc(N3CCN(c4ccc(Cl)cc4)CC3)nc2n1	i	-5	4	7	0	i
CC1(c2ccc(OC(F)F)cc2)NC(=O)N(CC(=O)Nc2ccc3c(c2)OCO3)C1=O (stereo unspecified)	i	-1	2	1	27	-5.9*
CCC(C(=O)OCC(=O)Nc1cc(Cl)cc(Cl)c1)c1ccccc1 (stereo unspecified)	100*	-2	3	-3	15	i
CC(C)CN(C(=O)COC(=O)Cc1cccc2ccccc12)c1c(N)n(Cc2ccccc2)c(=O)[nH]c1=O	i	·	-10	10	5	i
O=C(Nc1ccc(N2CCN(C(=O)c3ccco3)CC2)c(Cl)c1)c1cc2ccccc2o1	i	-31	18	-28	-26	i
CCOc1ccccc1NC(=O)NC1(C(=O)NCc2cccnc2)CCCCC1	i	-25	11	4	-10	i

High-throughput results as filed in PubChem BioAssay.
